The text below walks through data of PubChem BioAssay.

Assay [1] can be described thus: antimalarial activity against Dd2 strain (AID 2302;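 active = growth inhibition above 50% at the single 2 µM test dose, taken to imply half-maximal potency below 2 µM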;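 also: 0% = DMSO untreated growth and 100% = chloroquine plus artemisinin killed control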). To be noted: P. falciparum Dd2 in RBCs, LDH growth readout, 72 h; at 2 µM; stronger effect = higher value.
The nature of assay [2]: human hepatoma cell viability loss – ATP luminescence, cytotoxicity control for P. falciparum antimalarial project, primary screen (AID 2303;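 active = inhibition above 50%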;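 also: 0% = DMSO wells and 100% = digitonin-killed cells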). To be noted: HepG2 viability, 24-48 h, at 10 µM, stronger effect = higher value.
Assay [3] has as its target L-lactate dehydrogenase (Plasmodium falciparum (isolate CDC / Honduras)) (UniProt Q27743). Put plainly: PfLDH activity inhibition – cell lysate, 3D7 strain, counter-screen for P. falciparum growth inhibition project (AID 2304).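 Also: 0% = vehicle and 100% = reference inhibitor.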 To be noted: P. falciparum 3D7 crude extract, LDH APAD/NBT absorbance; at 2 µM; stronger effect = higher value.
Assay [4] is described as follows: inhibition of 3D7 malaria parasite growth – strain 3D7 (AID 2306).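 Also: 0% = DMSO wells and 100% = chloroquine plus artemisinin control wells.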 To be noted: P. falciparum 3D7 erythrocytic growth, LDH absorbance, 72 h; at 2 µM; stronger effect = higher value.
Assay [5] has as its target Calcium-dependent protein kinase 1 (Plasmodium falciparum (isolate 3D7)) (UniProt P62344). Put plainly: PfCDPK1 kinase inhibitors, biochemical, TCAMS library (AID 1159585; cut-off not given, nearly all actives have IC50 up to about 0.98 µM;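 also: inhibitors leave more ATP so luminescence rises with inhibition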). To be noted: recombinant PfCDPK1, Kinase-Glo ATP depletion luminescence.
The target of assay [6] is Plasmodium falciparum protein kinase 6 (PK6, PF3D7_1337100) (UniProt Q8IDW1). Nature of the assay: PfPK6 kinase inhibitors, biochemical, TCAMS library (AID 1159586). To be noted: recombinant PfPK6, Kinase-Glo ATP depletion luminescence.
Sequence of Plasmodium falciparum protein kinase 6 (PK6, PF3D7_1337100) (Q8IDW1 1-305): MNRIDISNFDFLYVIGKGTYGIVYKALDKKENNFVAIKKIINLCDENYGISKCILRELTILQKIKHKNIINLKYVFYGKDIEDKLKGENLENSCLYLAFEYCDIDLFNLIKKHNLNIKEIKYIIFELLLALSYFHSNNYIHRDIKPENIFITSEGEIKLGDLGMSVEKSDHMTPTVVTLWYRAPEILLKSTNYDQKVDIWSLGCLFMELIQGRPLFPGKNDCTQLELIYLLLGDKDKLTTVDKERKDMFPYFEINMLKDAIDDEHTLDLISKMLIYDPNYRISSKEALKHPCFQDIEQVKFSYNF
Assay [7] deals with Protein kinase 7 (PK7), Plasmodium falciparum 3D7 (PF3D7_0213400) (UniProt Q7YTF7). Put plainly: inhibition of Plasmodium PK7 catalytic activity – biochemical, TCAMS antimalarial set, Kinase-Glo luminescence (AID 1159587). To be noted: recombinant PfPK7, Kinase-Glo ATP depletion luminescence.
Sequence of Protein kinase 7 (PK7), Plasmodium falciparum 3D7 (PF3D7_0213400) (Q7YTF7 1-343): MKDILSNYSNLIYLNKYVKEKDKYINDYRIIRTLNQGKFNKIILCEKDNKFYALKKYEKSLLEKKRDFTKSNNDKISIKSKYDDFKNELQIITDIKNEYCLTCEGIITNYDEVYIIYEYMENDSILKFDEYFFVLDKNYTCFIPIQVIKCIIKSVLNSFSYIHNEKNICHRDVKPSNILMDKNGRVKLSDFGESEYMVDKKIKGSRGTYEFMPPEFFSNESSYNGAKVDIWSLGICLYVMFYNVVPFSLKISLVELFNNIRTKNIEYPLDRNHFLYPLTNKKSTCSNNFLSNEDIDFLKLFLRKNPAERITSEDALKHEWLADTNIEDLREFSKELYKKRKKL
Assay [8] concerns the target Calcium-dependent protein kinase 4 (Plasmodium falciparum (isolate 3D7)) (UniProt Q8IBS5). Nature of the assay: PfCDPK4 kinase inhibitors, biochemical, TCAMS library (AID 1159588; cut-off not given, nearly all actives have IC50 up to about 0.91 µM). To be noted: recombinant PfCDPK4, Kinase-Glo ATP depletion luminescence.

Molecules are shown by their SMILES. A number with no mark means an inactive call. For some of these results: Measured potencies and affinities stand elsewhere. Activity calls are given as the source filed them. Unless noted, no rule for the calls is given here.

Sequence of Calcium-dependent protein kinase 4 (Plasmodium falciparum (isolate 3D7)) (Q8IBS5 whole entry, looked up): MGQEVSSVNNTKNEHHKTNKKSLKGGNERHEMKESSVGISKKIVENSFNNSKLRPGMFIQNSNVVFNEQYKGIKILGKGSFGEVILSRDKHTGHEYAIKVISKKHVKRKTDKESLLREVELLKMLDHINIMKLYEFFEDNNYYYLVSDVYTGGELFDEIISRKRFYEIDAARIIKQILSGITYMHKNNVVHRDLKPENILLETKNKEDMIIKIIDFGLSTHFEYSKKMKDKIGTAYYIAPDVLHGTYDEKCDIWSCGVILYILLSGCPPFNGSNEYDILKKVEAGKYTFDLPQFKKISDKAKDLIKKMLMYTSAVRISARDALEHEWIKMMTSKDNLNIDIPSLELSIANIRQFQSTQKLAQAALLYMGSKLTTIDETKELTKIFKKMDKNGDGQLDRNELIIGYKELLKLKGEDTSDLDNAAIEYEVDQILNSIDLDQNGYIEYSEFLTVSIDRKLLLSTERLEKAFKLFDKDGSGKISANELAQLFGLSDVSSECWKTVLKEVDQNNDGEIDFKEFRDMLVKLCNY
Sequence of L-lactate dehydrogenase (Plasmodium falciparum (isolate CDC / Honduras)) (Q27743 whole entry, looked up): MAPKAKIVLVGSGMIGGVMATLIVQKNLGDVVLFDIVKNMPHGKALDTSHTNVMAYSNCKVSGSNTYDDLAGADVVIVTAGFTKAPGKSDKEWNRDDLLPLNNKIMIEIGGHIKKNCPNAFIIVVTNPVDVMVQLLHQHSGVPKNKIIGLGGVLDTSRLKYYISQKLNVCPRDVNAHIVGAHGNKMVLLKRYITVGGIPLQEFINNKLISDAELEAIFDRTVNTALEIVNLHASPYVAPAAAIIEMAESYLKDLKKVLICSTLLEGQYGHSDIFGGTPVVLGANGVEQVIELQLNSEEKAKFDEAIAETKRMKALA
Sequence of Calcium-dependent protein kinase 1 (Plasmodium falciparum (isolate 3D7)) (P62344 whole entry, looked up): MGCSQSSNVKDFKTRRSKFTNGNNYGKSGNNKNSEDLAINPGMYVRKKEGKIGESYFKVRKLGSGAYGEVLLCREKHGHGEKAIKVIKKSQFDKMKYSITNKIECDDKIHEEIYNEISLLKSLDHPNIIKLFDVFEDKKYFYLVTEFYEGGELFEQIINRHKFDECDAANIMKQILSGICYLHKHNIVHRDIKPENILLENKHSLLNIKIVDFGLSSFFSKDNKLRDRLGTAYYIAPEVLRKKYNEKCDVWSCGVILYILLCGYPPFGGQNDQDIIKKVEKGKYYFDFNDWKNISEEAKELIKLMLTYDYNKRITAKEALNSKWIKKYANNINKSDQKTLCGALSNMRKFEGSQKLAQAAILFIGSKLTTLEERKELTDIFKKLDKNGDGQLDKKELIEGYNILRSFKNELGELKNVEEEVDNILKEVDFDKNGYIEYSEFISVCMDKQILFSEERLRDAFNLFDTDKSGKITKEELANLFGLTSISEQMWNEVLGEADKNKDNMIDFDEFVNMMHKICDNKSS

With `Nc1nc(N)c2c(ccc3c2ccn3CCCC2CCCNC2)n1` (stereo not given), the growth inhibition in assay [1] is 55% (active); in assay [4], 98% (active). The inhibition (commonly the relative decrease from the control value, in per cent) in assay [2] is 67% (active); in assay [3] it was -4%. Further, the result in assay [5], in assay [6], in assay [7] and in assay [8] was inactive.

Consider `Cc1noc(C)c1-c1cccc(CNCc2ccc(-c3cccc(-c4nc5ccc(C(F)(F)F)cc5[nH]4)c3)cc2)c1`, for which the growth inhibition in assay [1] was 97% (active); in assay [4] it was 101% (active). The inhibition in assay [2] was 37%; in assay [3], 3%. Besides, the outcome in assay [5], in assay [6], in assay [7] and in assay [8] was inactive.

Turning to `O=C(/C=C/c1ccc(Cl)c(Cl)c1)NCCCCCN1CCCC(CNC(=O)c2sc3ccccc3c2Cl)C1` (stereo not given), the growth inhibition in assay [1] is -3%; in assay [4], 98% (active). The values for the inhibition in assay [2] and in assay [3] were 42% and 4%, respectively. Moreover, the result in assay [5], in assay [6], in assay [7] and in assay [8] was inactive.

For the compound `C[C@@H](CC1CCCCC1)OC(=O)N(C)[C@@H]1CCN(C#N)C1`, the growth inhibition is 96% (active) in assay [1] and 95% (active) in assay [4]. In addition, the inhibition was 5% in assay [2] and 3% in assay [3]. Besides, the result in assay [5], in assay [6], in assay [7] and in assay [8] was inactive.

With `CCCN(CCC)CCCNc1ccc(C(=O)Nc2ccc(C(C)C)cc2)cc1[N+](=O)[O-]`, the growth inhibition was 38% in assay [1] and 98% (active) in assay [4]. The inhibition in assay [2] is 17%; in assay [3], -8%. In addition, the result in assay [5], in assay [6], in assay [7] and in assay [8] was inactive.

Take `COc1ccc(C2NCCc3c2[nH]c2ccccc32)cc1CN1CCN(c2ccc(F)cc2)CC1` (stereo not given): the growth inhibition in assay [1] was 56% (active); in assay [4], 97% (active). For the same compound, the values for the inhibition in assay [2] and in assay [3] were 37% and -1%, respectively. Moreover, the outcome in assay [5], in assay [6], in assay [7] and in assay [8] was inactive.

As for `O=C(Nc1cccc(Cl)c1)c1cnc(N2CCN(c3ccncc3)CC2)c(Cl)c1`, the growth inhibition in assay [1] is 97% (active); in assay [4], 101% (active). Also, the inhibition is 54% (active) in assay [2] and 4% in assay [3]. Besides, the result in assay [5], in assay [6], in assay [7] and in assay [8] was inactive.

`CC(C)c1ccc(NC(=O)c2cccc(CN3CCCN(Cc4cccc(O)c4)CC3)c2)cc1`: the growth inhibition is 33% in assay [1] and 97% (active) in assay [4]. Also, the inhibition is 25% in assay [2] and -2% in assay [3]. For the same compound, the outcome in assay [5], in assay [6], in assay [7] and in assay [8] was inactive.

As for `COc1ccc(-c2nc3c(NCc4ccccc4)nccc3[nH]2)c(OC)c1`, the growth inhibition in assay [1] is 21%; in assay [4] it was 99% (active). Also, the inhibition in assay [2] is 16%; in assay [3] it was 4%. Besides, the result in assay [5], in assay [6], in assay [7] and in assay [8] was inactive.

Turning to `CCCC(=O)Nc1ccc(OCCCCN(CC(C)(C)C)c2ccc(C#N)c(C(F)(F)F)c2)cc1`, the growth inhibition in assay [1] is 69% (active); in assay [4], 83% (active). The inhibition in assay [2] is 9%; in assay [3] it was -1%. Besides, the outcome in assay [5], in assay [6], in assay [7] and in assay [8] was inactive.

`CCc1cn2c3c(cc(C(=O)N[C@@H](Cc4ccccc4)[C@H](O)CNC(C)(C)CCCC(C)C)cc13)N(C)S(=O)(=O)C2`: the growth inhibition in assay [1] and in assay [4] was 98% (active) each time. Further, the results for the inhibition in assay [2] and in assay [3] were 71% (active) and 8%, respectively. The outcome in assay [5], in assay [6], in assay [7] and in assay [8] was inactive.

With `COc1ccc(-c2cc(C(F)(F)F)n3ncc(C(=O)Nc4cc(C)ccc4O)c3n2)cc1OC`, the growth inhibition in assay [1] and in assay [4] was 100% (active) each time. Besides, the inhibition in assay [2] was 2%; in assay [3], 0%. The outcome in assay [5], in assay [6], in assay [7] and in assay [8] was inactive.

Take `COc1ccccc1CCNc1nc(C)cc(N[C@@H](Cc2ccccc2)C(=O)Nc2ccccc2)n1`: the results for the growth inhibition in assay [1] and in assay [4] were 86% (active) and 101% (active), respectively. Further, the inhibition was 30% in assay [2] and 0% in assay [3]. The result in assay [5], in assay [6], in assay [7] and in assay [8] was inactive.

With `COC(=O)c1ccc2nc(-c3ccc(/C=C/C(=O)NCc4ccc(Cl)c(Cl)c4)cc3)[nH]c2c1`, the values for the growth inhibition in assay [1] and in assay [4] were 3% and 81% (active), respectively. The values for the inhibition in assay [2] and in assay [3] were 13% and -3%, respectively. Besides, the outcome in assay [5], in assay [6], in assay [7] and in assay [8] was inactive.

Take `COc1cccc(CCc2ccc(O)c3c2C[C@H]2C[C@H]4[C@H](N(C)C)C(=O)C(C(N)=O)=C(O)[C@@]4(O)C(=O)C2=C3O)c1`: the growth inhibition is 67% (active) in assay [1] and 93% (active) in assay [4]. The results for the inhibition in assay [2] and in assay [3] were 43% and -4%, respectively. Besides, the outcome in assay [5], in assay [6], in assay [7] and in assay [8] was inactive.

On to `CCOC(=O)c1cn(CC)c2cc(N3CCCCCC3)c(F)cc2c1=O`, for which the growth inhibition in assay [1] is 89% (active); in assay [4], 94% (active). The inhibition is -2% in assay [2] and 3% in assay [3]. The result in assay [5], in assay [6], in assay [7] and in assay [8] was inactive.

`Cc1ccc2nc(C)cc(NN=Cc3cccc([N+](=O)[O-])c3)c2c1`: the values for the growth inhibition in assay [1] and in assay [4] were 99% (active) and 102% (active), respectively. For the same compound, the inhibition in assay [2] was 0%; in assay [3] it was 1%. Besides, the outcome in assay [5], in assay [6], in assay [7] and in assay [8] was inactive.

As for `CCn1ccc2c(N3CCCCS3(=O)=O)cc(C(=O)N[C@@H](Cc3ccccc3)[C@H](O)CNC(C)(C)c3cccc(C(F)(F)F)c3)cc21`, the values for the growth inhibition in assay [1] and in assay [4] were 98% (active) and 97% (active), respectively. The inhibition in assay [2] is 6%; in assay [3] it was -4%. The result in assay [5], in assay [6], in assay [7] and in assay [8] was inactive.

For `CCC(C)CN1C(=O)C(c2ccccc2)(c2ccccc2)N=C1N` (stereo not given), the figures for the growth inhibition in assay [1] and in assay [4] were 79% (active) and 98% (active), respectively. Besides, the values for the inhibition in assay [2] and in assay [3] were 11% and 4%, respectively. Besides, the result in assay [5], in assay [6], in assay [7] and in assay [8] was inactive.

Take `CN1CCOc2ccc(Nc3nnc(-c4cccc(-c5cccnc5)c4)o3)cc2C1`: the growth inhibition in assay [1] and in assay [4] was 100% (active) each time. The figures for the inhibition in assay [2] and in assay [3] were -4% and -1%, respectively. The outcome in assay [5], in assay [6], in assay [7] and in assay [8] was inactive.
